According to PubChem BioAssay (EPA / NIEHS):
“And” between values parts separate entries of the source, which are not always exact repeats. Equal values may be shown once. Inconclusive results are not listed. The source made the active and inactive calls. The calls were made as follows: active = hit-call score of the fitted dose curve at least 0.9, where 1 is the maximum; inconclusive = response in the unintended direction; inactive = score below 0.9.

Experiments:
[1] = molecular target: bovine Estrogen Receptor (ER), ESR1 (gene 407238) (UniProt P49884); experiment: NVS_NR_bER: NovaScreen (NVS) Nuclear Receptor Binding Assay for bovine Estrogen Receptor (ER) (AID 2283345);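 also: actives lower the bound radioligand count which means they displace the ER ligand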
Sequence of bovine Estrogen Receptor (ER), ESR1 (gene 407238) (P49884 whole entry, looked up): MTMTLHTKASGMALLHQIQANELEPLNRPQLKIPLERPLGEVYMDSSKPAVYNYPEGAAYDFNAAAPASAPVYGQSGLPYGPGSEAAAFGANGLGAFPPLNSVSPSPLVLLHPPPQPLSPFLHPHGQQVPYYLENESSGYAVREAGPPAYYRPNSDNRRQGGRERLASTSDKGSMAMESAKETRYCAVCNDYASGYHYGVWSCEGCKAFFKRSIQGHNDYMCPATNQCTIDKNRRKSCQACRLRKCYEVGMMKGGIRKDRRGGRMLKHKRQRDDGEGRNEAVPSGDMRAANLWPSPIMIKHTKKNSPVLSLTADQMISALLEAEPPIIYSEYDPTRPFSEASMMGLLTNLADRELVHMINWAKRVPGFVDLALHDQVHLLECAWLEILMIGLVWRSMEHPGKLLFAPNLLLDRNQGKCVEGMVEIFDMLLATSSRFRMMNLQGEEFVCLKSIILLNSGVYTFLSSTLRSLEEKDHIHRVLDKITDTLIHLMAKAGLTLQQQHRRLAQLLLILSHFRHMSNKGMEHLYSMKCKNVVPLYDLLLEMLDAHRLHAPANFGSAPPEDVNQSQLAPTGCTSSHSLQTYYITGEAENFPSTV
Summary of the method: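 Displacement of a radioligand from estrogen receptor in bovine uterine membrane preparations; scintillation signal taken at 18 hours, DMSO as baseline. Single-concentration duplicates (25 uM) preceded concentration-response follow-up of actives.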

[2] = molecular target: Estrogen receptor (Homo sapiens) (UniProt P03372); experiment: OT_ER_ERaERa_1440: Odyssey Thera (OT) 24-hour HEK293T Protein-Complementation Assay for Estrogen Receptor-alpha/-alpha Homodimer (AID 2283349);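 also: hits raise fluorescence above DMSO for agonists and antagonists alike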
Sequence of Estrogen receptor (Homo sapiens) (P03372 whole entry, looked up, the tested form may be a part): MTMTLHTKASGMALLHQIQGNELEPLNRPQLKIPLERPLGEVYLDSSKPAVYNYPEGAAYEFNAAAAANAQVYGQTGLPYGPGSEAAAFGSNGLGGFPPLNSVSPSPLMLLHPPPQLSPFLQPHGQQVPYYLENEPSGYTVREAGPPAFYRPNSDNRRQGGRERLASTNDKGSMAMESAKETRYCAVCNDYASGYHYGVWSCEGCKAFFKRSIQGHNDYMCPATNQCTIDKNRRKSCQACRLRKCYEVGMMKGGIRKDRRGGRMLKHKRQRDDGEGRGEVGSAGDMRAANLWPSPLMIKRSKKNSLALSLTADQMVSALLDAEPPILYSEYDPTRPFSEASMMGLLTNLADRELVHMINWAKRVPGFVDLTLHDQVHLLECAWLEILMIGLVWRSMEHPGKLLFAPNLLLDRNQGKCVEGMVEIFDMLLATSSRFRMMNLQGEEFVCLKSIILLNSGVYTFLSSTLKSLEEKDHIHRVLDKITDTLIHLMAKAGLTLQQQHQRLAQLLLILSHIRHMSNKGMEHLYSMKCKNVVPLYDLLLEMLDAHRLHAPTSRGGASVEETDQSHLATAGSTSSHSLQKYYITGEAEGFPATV
Summary of the method: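 Readout is the rise in mean fluorescence from reporter fragment complementation when ERα LBD (aa 310-547) units dimerize in HEK293T cells. Measured 24 h after dosing and analysed as increase over DMSO control.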

[3] = molecular target: Bile acid receptor (Homo sapiens) (UniProt Q96RI1); experiment: NVS_NR_hFXR_Antagonist: NovaScreen (NVS) Nuclear Receptor Binding Assay for human Farnesoid X Receptor Antagonism (FXR) (AID 2283350)
Summary of the method: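 Cell-free TR-FRET ligand-binding read-out on human FXR (NR1H4) in antagonist mode, measured 1 h after dosing. Primary screen in duplicate at 25 uM, actives retested in concentration series; signal loss scored versus DMSO.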

[4] = molecular target: T1, Estrogen receptor (Homo sapiens) + Estrogen receptor beta (Homo sapiens) (UniProt P03372+Q92731); experiment: OT_ER_ERaERb_0480: Odyssey Thera (OT) 8-hour HEK293T Protein-Complementation Assay for Estrogen Receptor-alpha/-beta Heterodimer (AID 2283352)
T1 sequence (P03372 whole entry, looked up, the tested form may be a part): as above
T1 sequence (Q92731 whole entry, looked up, the tested form may be a part): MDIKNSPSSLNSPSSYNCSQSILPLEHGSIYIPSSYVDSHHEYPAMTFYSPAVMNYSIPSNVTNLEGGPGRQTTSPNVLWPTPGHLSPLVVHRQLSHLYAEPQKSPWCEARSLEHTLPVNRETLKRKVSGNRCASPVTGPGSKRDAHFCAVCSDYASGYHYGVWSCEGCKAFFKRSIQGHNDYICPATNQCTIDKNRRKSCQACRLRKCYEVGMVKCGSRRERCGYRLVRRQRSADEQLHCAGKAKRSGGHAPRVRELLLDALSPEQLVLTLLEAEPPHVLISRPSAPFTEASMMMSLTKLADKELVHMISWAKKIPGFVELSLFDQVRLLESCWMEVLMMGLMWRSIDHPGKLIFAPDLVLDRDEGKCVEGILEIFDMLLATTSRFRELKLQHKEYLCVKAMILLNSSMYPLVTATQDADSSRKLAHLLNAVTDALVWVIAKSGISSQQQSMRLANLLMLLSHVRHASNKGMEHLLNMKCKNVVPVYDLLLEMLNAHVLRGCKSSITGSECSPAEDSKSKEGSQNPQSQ
Summary of the method: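 Human HEK293T cells were treated for 8 hours and receptor heterodimerisation was detected through reconstitution of a fluorescent reporter split between ER-alpha and ER-beta ligand-binding domains. Activity was analysed as gain of signal against DMSO.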

[5] = molecular target: Androgen Receptor/SRC-1 Co-activator, AR (gene 367) (UniProt P10275); experiment: OT_AR_ARSRC1_0960: Odyssey Thera (OT) 16-hour HEK293T Protein-Complementation Assay for Androgen Receptor/SRC-1 Co-activator (AID 2283353);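 also: actives raise the signal above DMSO so potency reflects increased AR and SRC-1 complex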
Sequence of Androgen Receptor/SRC-1 Co-activator, AR (gene 367) (P10275 whole entry, looked up, the tested form may be a part): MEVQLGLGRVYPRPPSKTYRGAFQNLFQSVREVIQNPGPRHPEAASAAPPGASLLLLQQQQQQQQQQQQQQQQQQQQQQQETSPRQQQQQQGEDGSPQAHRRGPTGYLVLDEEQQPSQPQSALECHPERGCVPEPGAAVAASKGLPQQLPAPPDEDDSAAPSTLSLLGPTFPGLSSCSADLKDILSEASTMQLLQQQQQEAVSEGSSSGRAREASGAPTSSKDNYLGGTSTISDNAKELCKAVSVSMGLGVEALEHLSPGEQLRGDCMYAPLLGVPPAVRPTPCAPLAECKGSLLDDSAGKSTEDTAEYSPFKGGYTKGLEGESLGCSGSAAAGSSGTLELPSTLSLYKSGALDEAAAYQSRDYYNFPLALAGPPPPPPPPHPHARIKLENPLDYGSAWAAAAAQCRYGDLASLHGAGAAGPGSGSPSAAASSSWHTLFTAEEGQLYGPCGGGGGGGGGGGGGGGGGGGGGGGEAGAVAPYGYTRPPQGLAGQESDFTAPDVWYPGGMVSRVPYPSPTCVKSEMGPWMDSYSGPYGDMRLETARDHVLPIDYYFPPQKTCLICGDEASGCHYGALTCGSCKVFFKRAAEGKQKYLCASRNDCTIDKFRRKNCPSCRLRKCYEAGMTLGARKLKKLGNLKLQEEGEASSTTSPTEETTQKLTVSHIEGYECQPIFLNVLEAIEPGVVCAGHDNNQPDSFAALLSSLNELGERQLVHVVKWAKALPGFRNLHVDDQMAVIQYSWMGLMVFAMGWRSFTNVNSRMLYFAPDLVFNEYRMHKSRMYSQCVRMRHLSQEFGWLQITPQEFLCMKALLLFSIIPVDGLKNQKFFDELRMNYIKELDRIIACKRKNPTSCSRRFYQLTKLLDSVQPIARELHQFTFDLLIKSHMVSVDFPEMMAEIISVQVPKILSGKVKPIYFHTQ
Summary of the method: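 HEK293T cells stably expressing AR and SRC-1 fused to split Venus YFP fragments via (Gly4Ser)2 linkers were dosed for 16 h. Nuclear/cytoplasmic fluorescence ratio at 488 nm, ≥400 cells per image, fitted for gain of signal versus DMSO.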

[6] = molecular target: T1, Estrogen receptor (Homo sapiens) + Estrogen receptor beta (Homo sapiens); experiment: OT_ER_ERaERb_1440: Odyssey Thera (OT) 24-hour HEK293T Protein-Complementation Assay for Estrogen Receptor-alpha/-beta Homodimer (AID 2283356);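 also: heteromer of ER alpha and ER beta binding domains; hits raise reporter fluorescence and both agonists and antagonists give an increase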
Summary of the method: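 24 h exposure; HEK293T PCA cells with ERα/ERβ LBD fragments; signal rise in nuclear or whole-cell fluorescence over vehicle.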

[7] = molecular target: Estrogen receptor beta (Homo sapiens) (UniProt Q92731); experiment: OT_ER_ERbERb_0480: Odyssey Thera (OT) 8-hour HEK293T Protein-Complementation Assay for Estrogen Receptor-beta/-beta Homodimer (AID 2283357);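 also: active means signal gain over DMSO baseline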
Sequence of Estrogen receptor beta (Homo sapiens) (Q92731 whole entry, looked up, the tested form may be a part): as the sequence (Q92731 whole entry, looked up, the tested form may be a part) above
Summary of the method: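 Readout: increase in mean fluorescence intensity (nucleus for agonists; nucleus plus cytoplasm for antagonists) relative to DMSO, from a reporter-fragment complementation of human ER-beta LBD homodimer in HEK293T cells dosed 8 hours.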

[8] = molecular target: chimpanzee Androgen Receptor (AR), AR (gene 747460) (UniProt O97775); experiment: NVS_NR_cAR: NovaScreen (NVS) Nuclear Receptor Binding Assay for chimpanzee Androgen Receptor (AR) (AID 2283346);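 also: radioligand displacement from AR measured by scintillation counting in a cell-free assay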
Summary of the method: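 Cell-free radioligand displacement using receptor protein extracted from Sf9/Sf21 cells; bound radioligand measured by scintillation counting 72 hours after chemical dosing. Loss of signal versus DMSO baseline indicates binding; primary screen single-concentration in duplicate at 25 uM, actives followed in concentration series.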

PGR (gene 5241) = PGR (gene 5241) (UniProt P06401); experiment: NVS_NR_hPR: NovaScreen (NVS) Nuclear Receptor Binding Assay for human Progestron Receptor (PR) (AID 2283360)
Sequence of PGR (gene 5241) (P06401 whole entry, looked up): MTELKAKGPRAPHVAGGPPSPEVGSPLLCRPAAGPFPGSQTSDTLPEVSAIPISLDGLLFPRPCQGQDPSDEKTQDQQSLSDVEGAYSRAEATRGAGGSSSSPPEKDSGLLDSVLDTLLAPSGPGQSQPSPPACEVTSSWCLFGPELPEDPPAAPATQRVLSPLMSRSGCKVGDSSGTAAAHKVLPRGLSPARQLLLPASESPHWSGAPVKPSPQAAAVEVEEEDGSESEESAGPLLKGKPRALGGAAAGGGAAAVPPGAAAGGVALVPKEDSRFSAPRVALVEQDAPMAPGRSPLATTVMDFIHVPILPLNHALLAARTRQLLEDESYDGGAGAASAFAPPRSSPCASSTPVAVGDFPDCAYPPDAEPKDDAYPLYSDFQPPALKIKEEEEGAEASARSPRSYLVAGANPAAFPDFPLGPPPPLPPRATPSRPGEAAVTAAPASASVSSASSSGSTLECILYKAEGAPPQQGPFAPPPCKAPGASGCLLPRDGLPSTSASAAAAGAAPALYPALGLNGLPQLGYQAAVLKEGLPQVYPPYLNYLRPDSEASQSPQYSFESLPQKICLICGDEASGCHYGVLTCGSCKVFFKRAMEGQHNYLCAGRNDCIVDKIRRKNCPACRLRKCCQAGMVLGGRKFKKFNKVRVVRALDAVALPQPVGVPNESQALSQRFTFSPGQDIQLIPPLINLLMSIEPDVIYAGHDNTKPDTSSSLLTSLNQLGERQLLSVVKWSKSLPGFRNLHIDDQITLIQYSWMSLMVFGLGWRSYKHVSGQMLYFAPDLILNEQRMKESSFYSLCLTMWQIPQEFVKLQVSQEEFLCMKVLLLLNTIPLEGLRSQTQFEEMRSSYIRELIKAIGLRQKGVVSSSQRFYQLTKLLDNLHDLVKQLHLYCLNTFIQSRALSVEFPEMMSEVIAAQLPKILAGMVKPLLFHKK
Summary of the method: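 T47D-derived receptor preparation, cell-free, with tritiated or iodinated radioligand displacement measured by scintillation 18 h post-dosing. Single 25 uM duplicate screen, then concentration series; signal loss relative to DMSO.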

[9] = molecular target: Nuclear receptor subfamily 1 group I member 2 (Homo sapiens) (UniProt O75469); experiment: NVS_NR_hPXR: NovaScreen (NVS) Nuclear Receptor Binding Assay for human Pregnane X Receptor (PXR) (AID 2283365);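 also: a drop in FRET signal versus DMSO baseline means the compound binds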
Sequence of Nuclear receptor subfamily 1 group I member 2 (Homo sapiens) (O75469 whole entry, looked up): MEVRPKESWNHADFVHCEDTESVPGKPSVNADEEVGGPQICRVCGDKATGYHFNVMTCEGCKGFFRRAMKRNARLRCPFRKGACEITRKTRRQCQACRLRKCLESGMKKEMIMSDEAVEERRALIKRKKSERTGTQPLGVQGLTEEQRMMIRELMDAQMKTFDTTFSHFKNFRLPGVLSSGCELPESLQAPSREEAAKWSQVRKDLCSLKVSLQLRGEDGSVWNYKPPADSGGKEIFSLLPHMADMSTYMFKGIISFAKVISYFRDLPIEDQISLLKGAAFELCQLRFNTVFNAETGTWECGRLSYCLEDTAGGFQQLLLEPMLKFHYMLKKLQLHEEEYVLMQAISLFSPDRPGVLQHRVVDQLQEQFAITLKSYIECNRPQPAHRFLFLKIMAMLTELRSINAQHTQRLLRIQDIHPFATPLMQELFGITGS
Summary of the method: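 Read-out: TR-FRET, human PXR, 2 h post-dosing, cell-free. Loss of signal vs DMSO taken as binding activity; 25 uM primary, concentration series secondary.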

[10] = molecular target: Glucocorticoid receptor (Homo sapiens) (UniProt P04150); experiment: NVS_NR_hGR: NovaScreen (NVS) Nuclear Receptor Binding Assay for human Glucocorticoid Receptor (GR) (AID 2283363);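 as to AC50: activity is loss of specific radioligand binding signal relative to DMSO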
Sequence of Glucocorticoid receptor (Homo sapiens) (P04150 whole entry, looked up): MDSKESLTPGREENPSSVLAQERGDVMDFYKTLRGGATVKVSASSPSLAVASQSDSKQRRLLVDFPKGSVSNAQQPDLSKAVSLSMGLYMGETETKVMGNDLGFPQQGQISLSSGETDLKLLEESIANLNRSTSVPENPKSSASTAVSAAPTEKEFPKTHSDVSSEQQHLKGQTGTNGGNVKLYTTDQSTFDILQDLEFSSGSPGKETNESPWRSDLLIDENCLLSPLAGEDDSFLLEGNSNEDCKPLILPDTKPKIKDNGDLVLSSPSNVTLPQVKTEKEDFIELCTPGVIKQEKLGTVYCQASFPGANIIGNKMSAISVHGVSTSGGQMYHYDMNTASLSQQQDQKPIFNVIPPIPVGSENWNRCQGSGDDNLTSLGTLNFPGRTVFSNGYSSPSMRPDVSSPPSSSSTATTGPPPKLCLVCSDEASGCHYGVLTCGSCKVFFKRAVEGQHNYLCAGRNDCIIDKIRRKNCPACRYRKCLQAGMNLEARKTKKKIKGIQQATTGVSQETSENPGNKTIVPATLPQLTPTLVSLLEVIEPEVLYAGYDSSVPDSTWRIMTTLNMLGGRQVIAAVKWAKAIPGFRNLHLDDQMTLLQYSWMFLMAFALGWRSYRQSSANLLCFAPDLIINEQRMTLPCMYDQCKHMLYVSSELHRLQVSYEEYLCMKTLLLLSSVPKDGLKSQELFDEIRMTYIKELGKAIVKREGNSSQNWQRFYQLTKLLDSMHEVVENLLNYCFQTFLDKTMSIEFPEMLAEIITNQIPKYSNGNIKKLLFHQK
Summary of the method: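 Cell-free radioligand binding with extracted receptor protein, read by filter-based scintillation counting 16 hours after dosing. Loss of specific signal versus DMSO baseline was scored. Primary screen ran in duplicate at 25 uM; actives were followed up in concentration series.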

[11] = molecular target: human Adenosine Transporter (Adot), SLC29A1 (gene 2030) (UniProt Q99808); experiment: NVS_TR_hAdoT: NovaScreen (NVS) Transporter Assay for human Adenosine Transporter (Adot) (AID 2283368)
Summary of the method: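 U937-derived membranes, cell-free radioligand binding, filter scintillation 1 h after dosing. 25 uM duplicate screen; hits (e.g. 30% inhibition) run in concentration-response up to 50 uM; loss of signal versus DMSO.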

[12] = molecular target: human Constitutive Androstane Receptor (CAR), NR1I3 (gene 9970) (UniProt Q14994); experiment: NVS_NR_hCAR_Antagonist: NovaScreen (NVS) Nuclear Receptor Binding Assay for human Constitutive Androstane Receptor Antagonism (CAR) (AID 2283344)
Summary of the method: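 Cell-free TR-FRET binding read 1 h after dosing, antagonist mode; loss of signal versus DMSO baseline. Primary screen in duplicate at a single 25 uM; actives retested in concentration series.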

[13] = molecular target: Estrogen receptor (Homo sapiens) (UniProt P03372); experiment: OT_ER_ERaERa_0480: Odyssey Thera (OT) 8-hour HEK293T Protein-Complementation Assay for Estrogen Receptor-alpha/-alpha Homodimer (AID 2283351);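 also: rise in fluorescence from reassembled reporter fragments on ERα LBD homodimer in nucleus or whole cell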
Summary of the method: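 HEK293T cells stably expressing the human ERα ligand-binding domain (aa 310-547) as a homodimer PCA were dosed with compound for 8 h. Gain of fluorescence intensity versus DMSO vehicle was read by laser scanning cytometry.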

[14] = molecular target: rat Androgen Receptor (AR), Ar (gene 24208) (UniProt P15207); experiment: NVS_NR_rAR: NovaScreen (NVS) Nuclear Receptor Binding Assay for rat Androgen Receptor (AR) (AID 2283366)
Summary of the method: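 Cell-free radioligand binding on extracts of prostate from testosterone-pretreated rats, read by filter-based scintillation counting 18 h after dosing. Loss of bound signal fitted positively versus DMSO; primary screen in duplicate at 25 uM, actives followed up in concentration series.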

[15] = molecular target: Retinoic acid receptor alpha (Homo sapiens) (UniProt P10276); experiment: NVS_NR_hRARa_Agonist: NovaScreen (NVS) Nuclear Receptor Binding Assay for human Retinoic Acid Alpha Receptor Agonism (RAR) (AID 2283361)
Summary of the method: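 Cell-free TR-FRET binding read-out with extracted human RARα protein, read 2 h after compound addition. Gain of signal scored against DMSO baseline. Primary screen at a single 25 uM in duplicate; actives then retested in concentration series.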

Measured: AC50

O=C(Nc1ccc(Cl)cc1)Nc1ccc(Cl)c(Cl)c1
inactive: [1] | [2] | [3] | [4] | [6] | [7]
active: [5] 4.86 µM

Cc1cc2c(cc1C(F)(F)F)N(C(=O)Nc1ccc(Oc3cccnc3C)nc1)CC2
inactive: [1] | [8] | [2] | [6] | [7]

CC1(C)NC(=O)N(c2ccc([N+](=O)[O-])c(C(F)(F)F)c2)C1=O
inactive: [7] | [9]
active: [8] 1.06 µM and 136 nM | PGR (gene 5241) 15.7 µM

COc1cc(C(=O)NC2CCN(C)CC2)ccc1Nc1ncc2c(n1)N(C1CCCC1)CC(F)(F)C(=O)N2C
active: [2] 2.24 µM | [5] 25.9 µM | [6] 11 µM | [10] 9.44 µM | [11] 1.27 µM
inactive: [1] | [4] | [7]

CN(C)C(=O)C1(N2CCCCC2)CCN(CC[C@@]2(c3ccc(Cl)c(Cl)c3)CN(C(=O)c3ccccc3)CCO2)CC1
active: [8] 13.9 µM | [5] 11.8 µM | [10] 3.41 µM
inactive: [12] | [2] | PGR (gene 5241)

COCC(C)OCC(C)OCC(C)O (centres undefined)
inactive: [2] | [5] | [6] | [7] | PGR (gene 5241)

Cc1ccc(C(C)C)cc1
inactive: [2]

CN1C(=O)CC[C@H]1c1cccnc1
inactive: [7] | PGR (gene 5241)

O=c1ccc2ccccc2o1
inactive: [2] | [4] | [6] | [7]

Cc1cc(F)ccc1-c1cc(N2CC[C@@H](O)[C@H]2CO)ncc1N(C)C(=O)C(C)(C)c1cc(C(F)(F)F)cc(C(F)(F)F)c1
inactive: [2] | [3] | [13] | [4] | [6] | [7] | [14]
active: [5] 15.2 µM | PGR (gene 5241) 0.401 µM | [10] 4.3 µM

O=C=NCCCCCCN=C=O
inactive: [2] | [4] | [6]

Cc1ncc(CO)c(CO)c1O
active: PGR (gene 5241) 16.9 µM

O=C(OCCCCCCOC(=O)c1ccccc1)c1ccccc1
inactive: [2] | [13] | [15]

CCCC(=O)OCCC(C)C
active: PGR (gene 5241) 17.2 µM
inactive: [2] | [5]

Oc1ccc2ccccc2c1
inactive: [5] | [10]
active: [7] 37.7 µM

COc1cccc([C@H](O)C2CCN(CCc3ccc(F)cc3)CC2)c1OC
inactive: [2] | [4] | [6] | [7]
